Test results: PubChem BioAssay (EPA / NIEHS)
Several values for one entry are separate records, joined by “and”; a condition that tells them apart may be missing. Identical values can stand only once. Inconclusive results are not listed. Some compounds were tested as several samples or in several runs, with calls that do not always agree. Activity calls are given as the source filed them. How the source made its calls, unless noted: active means hit-call score of the fitted dose curve at least 0.9, where 1 is the maximum; inconclusive means response in the unintended direction; inactive means score below 0.9.

What was measured:
[1] = read-out: Transforming Growth Factor (TGFB1), TGFB1 (gene 7040); assay: LTEA_HepaRG_TGFB1: Life Technologies and Expression Analysis (LTEA) Assay for Transforming Growth Factor (TGFB1) Transporter using HepaRG (AID 2283533; active means hit-call score of the fitted dose curve at least 0.9, where 1 is the maximum; inactive means score below 0.9); conditions: mRNA level, 48 h; actives raise or lower the signal
Procedure, shortened: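 Expression change of TGFB1 in human HepaRG cells is measured after a 48 h chemical exposure, up to 100 uM in 0.5% DMSO vehicle. Curves are fitted in both directions relative to the DMSO baseline.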

[2] = read-out: TIMP1, TIMP1 (gene 7076); assay: LTEA_HepaRG_TIMP1: Life Technologies and Expression Analysis (LTEA) Assay for TIMP1 using HepaRG (AID 2283534; active means hit-call score of the fitted dose curve at least 0.9, where 1 is the maximum; inactive means score below 0.9); conditions: mRNA level, 48 h; actives raise or lower the signal
Procedure, shortened: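 We dosed human liver HepaRG cultures for 48 hours with up to 100 uM test chemical and measured TIMP1 expression by qRT-PCR. Activity in either direction is fitted relative to the 0.5% DMSO vehicle.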

[3] = read-out: UDP glucuronosyltransferase (UGT1A1), UGT1A1 (gene 54658); assay: LTEA_HepaRG_UGT1A1: Life Technologies and Expression Analysis (LTEA) Assay for UDP glucuronosyltransferase (UGT1A1) using HepaRG (AID 2283538; active means hit-call score of the fitted dose curve at least 0.9, where 1 is the maximum; inactive means score below 0.9); conditions: mRNA level, 48 h; actives raise or lower the signal
Procedure, shortened: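 HepaRG cells, 0.5% DMSO vehicle, 48 h exposure in serum-free induction medium to 8-point half-log series topping at 100 uM, in duplicate. UGT1A1 mRNA by Fluidigm qRT-PCR, normalized to ACTB/GAPDH/POLR2A; bidirectional fit versus DMSO.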

[4] = read-out: UDP glucuronosyltransferase (UGT1A6), UGT1A6 (gene 54578); assay: LTEA_HepaRG_UGT1A6: Life Technologies and Expression Analysis (LTEA) Assay for UDP glucuronosyltransferase (UGT1A6) using HepaRG (AID 2283539; active means hit-call score of the fitted dose curve at least 0.9, where 1 is the maximum; inactive means score below 0.9); conditions: mRNA level, 48 h; actives raise or lower the signal
Procedure, shortened: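 Endpoint is UGT1A6 transcript induction or loss in a human liver cell line, quantified by TaqMan qRT-PCR 48 h after dosing. Concentrations ran from 100 uM downward in half-log steps in 0.5% DMSO; activity was fitted in both directions versus vehicle.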

[5] = read-out: X-box binding protein 1 (XBP1), XBP1 (gene 7494); assay: LTEA_HepaRG_XBP1: Life Technologies and Expression Analysis (LTEA) Assay for X-box binding protein 1 (XBP1) using HepaRG (AID 2283540; active means hit-call score of the fitted dose curve at least 0.9, where 1 is the maximum; inactive means score below 0.9); conditions: mRNA level, 48 h; actives raise or lower the signal
Procedure, shortened: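 Human HepaRG monolayers receive test chemical for 48 h across an eight-point half-log series starting at 100 uM. XBP1 mRNA gain or loss is scored against DMSO by qRT-PCR.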

[6] = LTEA_HepaRG_LDH_cytotoxicity: Cytotoxicity Assessment in the Life Technologies and Expression Analysis (LTEA) Assay (AID 2283563);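 on AC50: LDH activity released into spent culture medium as a marker of cell death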
Procedure, shortened: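 Human HepaRG hepatic cells are treated with test chemicals for 48 h at up to 100 uM in 0.5% DMSO. Cytotoxicity is scored from medium LDH against the vehicle control.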

[7] = ATG_XTT_Cytotoxicity: Cytotoxicity Assessment in the Attagene TRANS-FACTORIAL HepG2 Assay (AID 2283584);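 on AC50: XTT signal for cell number as viability in transfected HepG2 cells; cells exposed to compound for 24 h before reading; active means loss of viability signal versus DMSO baseline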
Procedure, shortened: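 Transfect HepG2 with GAL4-UAS reporter units, dose compound, incubate 24 h, then measure viable cell number by XTT. Fit concentration response against DMSO baseline.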

[8] = target: Cellular tumor antigen p53 (Homo sapiens) (UniProt P04637); assay: TOX21_p53_BLA_p2_ratio: Tox21 HCT-116 p53 Agonism Beta-lactamase Assay, Ratio, Phase 2 (AID 2283592)
Procedure, shortened: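 An inducible beta-lactamase reporter in HCT116 cells signals p53 pathway activation. After 16 h chemical exposure at 37C, cells load CCF4-AM substrate for 2 h at room temperature; activity is the cleaved/uncleaved emission ratio relative to DMSO.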

[9] = TOX21_p53_BLA_p2_viability: Viability Assessment in the Tox21 HCT-116 p53 Agonism Beta-lactamase Assay, Phase 2 (AID 2283591);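 further: compound exposure lasted 16 h at 37 °C; actives lower the ATP signal meaning cytotoxicity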
Procedure, shortened: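 Cytotoxicity readout: CellTiter-Glo ATP luminescence, 30 min at room temperature, after the beta-lactamase read. Cells were HCT116 exposed 16 h at 37C to compounds pin-transferred at 217-fold dilution from DMSO stocks.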

[10] = TOX21_p53_BLA_p3_viability: Viability Assessment in the Tox21 HCT-116 p53 Agonism Beta-lactamase Assay, Phase 3 (AID 2283593);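 further: cells exposed to compound for 16 h before reading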
Procedure, shortened: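 Cellular ATP was quantified by CellTiter-Glo luminescence, read after 30 min at room temperature. Beforehand, HCT116 cells (4000/well) received compound 5 h post-seeding, 217-fold diluted from DMSO, then incubated 16 h at 37C.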

Measured: AC50

Chain of Cellular tumor antigen p53 (Homo sapiens) (P04637 whole entry, looked up): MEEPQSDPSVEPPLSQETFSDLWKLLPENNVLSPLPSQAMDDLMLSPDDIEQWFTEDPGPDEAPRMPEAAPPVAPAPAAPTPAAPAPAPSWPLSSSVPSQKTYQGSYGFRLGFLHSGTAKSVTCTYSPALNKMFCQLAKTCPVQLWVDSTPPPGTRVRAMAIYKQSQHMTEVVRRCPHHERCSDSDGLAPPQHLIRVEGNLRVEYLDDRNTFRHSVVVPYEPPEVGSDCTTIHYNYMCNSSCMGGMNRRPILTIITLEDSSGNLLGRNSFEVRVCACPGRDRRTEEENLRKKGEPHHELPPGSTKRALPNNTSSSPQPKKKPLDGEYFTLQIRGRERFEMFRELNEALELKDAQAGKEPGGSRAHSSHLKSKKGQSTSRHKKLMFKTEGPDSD

CCC(=O)C(CC(C)N(C)C)(c1ccccc1)c1ccccc1 (stereo unspecified)
not listed: [9] | [10]
inactive: all other assays above

O=C1C2(Cl)C3(Cl)C4(Cl)C(Cl)(Cl)C5(Cl)C3(Cl)C1(Cl)C5(Cl)C24Cl (stereo unspecified)
inactive: [7]
active: [1] 92.5 µM | [2] 93.4 µM | [3] 15.8 µM | [4] 94.7 µM | [5] 92.4 µM | [6] 72.1 µM | [7] 31.8 µM and 35.1 µM | [9] 73.9 µM and 73.7 µM | [8] 82.6 µM and 60.4 µM | [10] 80.6 µM and 78.5 µM

CCOP(=S)(OCC)Oc1nc(Cl)c(Cl)cc1Cl
active: [3] 50 µM
not listed: [7]
inactive: all other assays above

CCOP(=S)(OCC)SCSP(=S)(OCC)OCC
active: [3] 14.8 µM | [5] 0.245 µM
not listed: [9]
inactive: all other assays above

ClC1(Cl)C2(Cl)C3(Cl)C4(Cl)C(Cl)(Cl)C5(Cl)C3(Cl)C1(Cl)C5(Cl)C24Cl (stereo unspecified)
not listed: [9]
inactive: all other assays above

C=CCc1ccc(OC)cc1
inactive: [7]

CC(C)(c1ccccc1)c1ccc(O)c(C(C)(C)c2ccccc2)c1
inactive: [1] | [2] | [4] | [5]
active: [3] 12.2 µM | [6] 72.2 µM | [9] 11.4 µM and 20.3 µM | [8] 43.2 µM and 46.9 µM | [10] 40.5 µM and 53.8 µM

COc1cc(-c2ccc(N)c(OC)c2)ccc1N
active: [3] 25.4 µM and 22.1 µM | [8] 63 µM
inactive: [1] | [2] | [4] | [5] | [6] | [7] | [9] | [8] | [10]

C=C(C)C(=O)[O][Sn]([CH2]CCC)([CH2]CCC)[CH2]CCC
inactive: [2] | [5]
active: [1] 2.44 µM | [3] 9.35 µM | [4] 2.63 µM | [6] 4.2 µM | [7] 2.32 µM | [9] 1.88 µM | [8] 41.1 µM | [10] 1.18 µM

CCc1ccccc1N
inactive: [7]

CC(C)(OO)c1ccccc1
inactive: all assays above

CN(CCCC(=O)c1cccnc1)N=O
inactive: [7]

C[C@@H]1C[C@@H]([C@H](O)CC2CC(=O)NC(=O)C2)C(=O)[C@@H](C)C1
inactive: [1] | [7] | [9] | [8] | [10]
active: [2] 50 µM | [3] 36.2 µM | [4] 39.6 µM | [5] 16.7 µM | [6] 45.1 µM | [8] 13.5 µM

O=c1[nH]c(=O)[nH]c(=O)[nH]1
not listed: [9]
inactive: all other assays above

ClCC(Cl)CCl
inactive: all assays above

O=C(Nc1ccc2[nH]ccc2c1)c1cc2cc(F)ccc2n1Cc1cccc(F)c1
active: [2] 81.9 µM | [3] 50 µM | [4] 30.2 µM | [6] 38.3 µM | [8] 59.4 µM
inactive: [1] | [5] | [10]

CC(=O)[O][Hg][c]1ccccc1
active: [1] 23 µM | [2] 83.7 µM | [3] 32.5 µM | [4] 18.4 µM | [5] 11.6 µM | [6] 0.688 µM | [7] 8.24 µM | [9] 2.74 µM and 2.65 µM and 3.55 µM | [8] 4.84 µM and 12.5 µM and 8.1 µM | [10] 254 nM and 422 nM and 682 nM

CCC(C)(C)c1ccc(O)c(C(C)(C)CC)c1
active: [9] 46.1 µM and 45.7 µM | [8] 72.7 µM and 66.4 µM | [10] 52.9 µM and 64 µM
inactive: all other assays above

NC(=O)O
not listed: [9] | [10]
inactive: all other assays above

C[C@]12CCC(=O)C[C@@H]1CC[C@@H]1[C@@H]2CC[C@]2(C)[C@@H](O)CC[C@@H]12
inactive: all assays above

O=[N+]([O-])c1ccc(O)c([N+](=O)[O-])c1
active: [2] 12.6 µM | [3] 13.2 µM | [4] 20.2 µM | [5] 13.2 µM | [6] 88.5 µM | [8] 69 µM and 63.7 µM
inactive: [1] | [7] | [9] | [10]

C=CC(=O)OCCCCCC(C)C
not listed: [7] | [8]
inactive: all other assays above

CN(C)N=O
not listed: [8] | [9]
inactive: all other assays above

CC1(C)Cc2cccc(O)c2O1
inactive: [7]

CC12CC1(C)C(=O)N(c1cc(Cl)cc(Cl)c1)C2=O (stereo unspecified)
active: [3] 10.5 µM
inactive: all other assays above

ClC1=C(Cl)[C@]2(Cl)[C@@H]3[C@@H](Cl)[C@@H](Cl)C[C@@H]3[C@@]1(Cl)C2(Cl)Cl
inactive: [7]

CCCCCCCCC(=O)NCc1ccc(O)c(OC)c1
inactive: [7]

CC(C)(C)c1cc(O)ccc1O
inactive: all assays above

Cn1sc(Cl)cc1=O
inactive: [1] | [2] | [3] | [4] | [5] | [6] | [7] | [9] | [8] | [10]
active: [10] 29.8 µM

CC(C)(C)CC(C)(C)c1ccc(O)cc1
inactive: [1] | [2] | [3] | [4] | [5] | [7] | [10]
active: [6] 77 µM | [7] 26.7 µM and 58.4 µM and 53.9 µM | [9] 64.5 µM and 42.4 µM | [8] 74.7 µM and 35.4 µM | [10] 35 µM

Oc1cccc2cccnc12
not listed: [8]
inactive: all other assays above

O=C(O)C(Cl)(Cl)Cl
active: [4] 9.92 µM
inactive: [1] | [2] | [3] | [4] | [5] | [6] | [7] | [9] | [8] | [10]

CCN1CCC2(CC1)COc1cc3c(cc12)N(C(=O)c1ccc(-c2ccc(-c4nnc(C)o4)cc2C)cc1)CC3
active: [1] 29 µM | [4] 15.4 µM | [5] 27.4 µM | [6] 24.6 µM | [9] 54.7 µM | [8] 64.8 µM | [10] 67.5 µM
inactive: [2] | [3]

Cc1ccccc1N
inactive: all assays above

CCCCCCCCc1ccc(O)cc1
active: [3] 70.1 µM
inactive: all other assays above

O=C(O)C(F)(F)C(F)(F)C(F)(F)C(F)(F)C(F)(F)C(F)(F)C(F)(F)C(F)(F)C(F)(F)C(F)(F)F
active: [3] 31 µM
not listed: [4] | [9] | [10]
inactive: all other assays above

O=C(O)C(F)(F)C(F)(F)C(F)(F)C(F)(F)C(F)(F)C(F)(F)F
not listed: [8] | [9]
inactive: all other assays above

O=C(O)Cc1ccccc1
inactive: [7]

NC(=S)Nc1ccccc1
inactive: [7]

CN(C)P(=O)(N(C)C)N(C)C
inactive: [7] | [9] | [8]

CCCCC(CC)CO[N+](=O)[O-] (stereo unspecified)
inactive: [7] | [9] | [8]

CNC(=O)O/N=C/C(C)(C)S(C)=O (stereo unspecified)
inactive: [7] | [9] | [8]

ClCc1ccccn1
inactive: [7] | [9] | [8]

O=C1CCCN1
inactive: [7]

CCN(CC)C(=O)Cl
inactive: [7]

CCc1ccccc1C
inactive: [7]

O=C(c1ccccc1)C(Cl)Cl
inactive: [7]

O=Cc1cccc(Oc2ccccc2)c1
inactive: [7]

O=CC=O
inactive: [7]

C[C@]12CC[C@H](O)CC1=CC[C@@H]1[C@@H]2CC[C@]2(C)C(=O)CC[C@@H]12
inactive: [7]

CC(=O)C=C(C)C
inactive: [7]

Nc1cccc2ccccc12
inactive: [7] | [9]

CCOP(=S)(OCC)SCCS(=O)(=O)CC
inactive: [7]

CC(C)(c1ccc(OCC2CO2)cc1)c1ccc(OCC2CO2)cc1 (stereo unspecified)
inactive: [7] | [9] | [8] | [10]
active: [9] 68.3 µM | [10] 64.5 µM

COC(=O)Cc1ccccc1
inactive: [7]

CCC(=O)c1ccccc1
inactive: [7] | [9] | [8]

O=C(NCO)NCO
inactive: [7]

CCOC(=O)Nc1cccc(OC(=O)Nc2ccccc2)c1
inactive: [7] | [9] | [8]

N#CCCO
inactive: [7]

O=C1C(Cl)=C(Cl)C(=O)c2ccccc21
inactive: [7] | [9] | [8]
active: [9] 15 µM | [10] 30.9 µM and 46.2 µM
